The supplement of paper PMC9023506
Where a name gives a salt, the structure may show the parent alone.

Assays:
Details in all cases: 10 µM; exposure time: 3 h pre-incubation + 3 h imaging
[1] = system: Danio rerio larvae (5 dpf); test: excitability to 1-s acoustic pulses, difference vs DMSO (percentage points (treated minus DMSO)); higher = more of the behaviour than the DMSO vehicle control
Summary of the method: (§1)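 Library drugs were diluted 1000× from DMSO stocks into egg water to reach 10 µM and applied to 5-dpf wild-type zebrafish larvae in 96-well ProxiPlates, 48 larvae per drug. The larvae stayed exposed for 3 h before imaging and for the 3 h of imaging at 28.5 °C. Behaviour scores, given in percentage points, are the treated mean minus the vehicle mean for movement and upper-half location.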

[2] = system: Danio rerio larvae (5 dpf); test: optomotor response to red moving lines, difference vs DMSO (percentage points (treated minus DMSO)); higher = more of the behaviour than the DMSO vehicle control
Summary of the method: as §1

[3] = system: Danio rerio larvae (5 dpf); test: activity during period 15 (no stimuli), difference vs DMSO (percentage points (treated minus DMSO)); higher = more of the behaviour than the DMSO vehicle control
Summary of the method: as §1

[4] = system: Danio rerio larvae (5 dpf); test: optomotor response to blue moving lines, difference vs DMSO (percentage points (treated minus DMSO)); higher = more of the behaviour than the DMSO vehicle control
Summary of the method: as §1

[5] = system: Danio rerio larvae (5 dpf); test: optomotor response to green moving lines, difference vs DMSO (percentage points (treated minus DMSO)); higher = more of the behaviour than the DMSO vehicle control
Summary of the method: as §1

[6] = system: Danio rerio larvae (5 dpf); test: optomotor response to fast red moving lines, difference vs DMSO (percentage points (treated minus DMSO)); higher = more of the behaviour than the DMSO vehicle control
Summary of the method: as §1

[7] = system: Danio rerio larvae (5 dpf); test: habituation to 1-s acoustic pulses, difference vs DMSO (percentage points (treated minus DMSO)); higher = more of the behaviour than the DMSO vehicle control
Summary of the method: as §1

[8] = system: Danio rerio larvae (5 dpf); test: activity during first hour (no stimuli), difference vs DMSO (percentage points (treated minus DMSO)); higher = more of the behaviour than the DMSO vehicle control
Summary of the method: as §1

[9] = system: Danio rerio larvae (5 dpf); test: startle response to 20-s acoustic pulses, difference vs DMSO (percentage points (treated minus DMSO)); higher = more of the behaviour than the DMSO vehicle control
Summary of the method: as §1

CC/C(=C(\c1ccccc1)c1ccc(OCCN(C)C)cc1)c1ccccc1 [Tamoxifen citrate]
excitability to 1-s acoustic pulses [1]: 4.58
optomotor response to red moving lines [2]: -11
activity during period 15 [3]: 20.1
optomotor response to blue moving lines [4]: -14.3
optomotor response to green moving lines [5]: -10
optomotor response [6]: -8.84

O=c1n(CCCN2CCN(c3cccc(Cl)c3)CC2)nc2ccccn12 [Trazodone hydrochloride]
habituation to 1-s acoustic pulses [7]: -10.7
excitability to 1-s acoustic pulses [1]: 18.6
activity during period 15 [3]: 1.62
activity during first hour [8]: -0.623

CN1CC(=O)N2[C@H](c3ccc4c(c3)OCO4)c3[nH]c4ccccc4c3C[C@@H]2C1=O [Tadalafil]
activity during first hour [8]: 11
optomotor response [6]: -10.2

NC(=O)OCC(COC(N)=O)c1ccccc1 [Felbamate]
excitability to 1-s acoustic pulses [1]: -4.78
optomotor response to red moving lines [2]: -9.28
activity during period 15 [3]: 0.376
optomotor response to green moving lines [5]: -9.03

Cc1ccc(N(CC2=NCCN2)c2cccc(O)c2)cc1 [Phentolamine Mesylate]
activity during period 15 [3]: 4.99
activity during first hour [8]: 9.58

CN(CCOc1ccc(CC2SC(=O)NC2=O)cc1)c1ccccn1 (stereo not given) [Rosiglitazone]
optomotor response to blue moving lines [4]: -12.4

Cc1cccc(CN2CCN(C(c3ccccc3)c3ccc(Cl)cc3)CC2)c1 (stereo not given) [Meclizine dihydrochloride]
excitability to 1-s acoustic pulses [1]: 9.5
optomotor response to red moving lines [2]: -10.1
optomotor response to green moving lines [5]: -8.55
startle response to 20-s acoustic pulses [9]: -8.16

CCCc1nc(C(C)(C)O)c(C(=O)O)n1Cc1ccc(-c2ccccc2-c2nnn[nH]2)cc1 [Olmesartan]
habituation to 1-s acoustic pulses [7]: 3.67
optomotor response to red moving lines [2]: -10.3
activity during period 15 [3]: 4.45
startle response to 20-s acoustic pulses [9]: 7.62
optomotor response [6]: -5.64

CCCC1O[C@@H]2C[C@H]3[C@@H]4CCC5=CC(=O)C=C[C@]5(C)[C@H]4[C@@H](O)C[C@]3(C)[C@]2(C(=O)CO)O1 (stereo not given in full) [Budesonide]
habituation to 1-s acoustic pulses [7]: -1.73
optomotor response to red moving lines [2]: 12
activity during period 15 [3]: 5.26
optomotor response to green moving lines [5]: 0.891

CC(C)COCC(CN(Cc1ccccc1)c1ccccc1)N1CCCC1 (stereo not given) [Bepridil hydrochloride]
optomotor response to red moving lines [2]: 3.6
activity during period 15 [3]: 13.7

CS(=O)(=O)CCNCc1ccc(-c2ccc3ncnc(Nc4ccc(OCc5cccc(F)c5)c(Cl)c4)c3c2)o1 [Lapatinib]
excitability to 1-s acoustic pulses [1]: 14.5
activity during period 15 [3]: -13.3
optomotor response to blue moving lines [4]: 6.39
optomotor response to green moving lines [5]: 0.954
startle response to 20-s acoustic pulses [9]: -0.481
optomotor response [6]: -0.638

CC(C)OC(=O)C(C)(C)Oc1ccc(C(=O)c2ccc(Cl)cc2)cc1 [Fenofibrate]
habituation to 1-s acoustic pulses [7]: -5.04
optomotor response to red moving lines [2]: 16.3
activity during period 15 [3]: 6.23
optomotor response [6]: 19.2

C=C1[C@H](CO)[C@@H](O)C[C@@H]1n1cnc2c(=O)[nH]c(N)nc21 [Entecavir]
optomotor response to blue moving lines [4]: 11.4
optomotor response to green moving lines [5]: 0.498
optomotor response [6]: -0.927

OCc1cc(C(O)CNCCCCCCOCCCCc2ccccc2)ccc1O (stereo not given) [Salmeterol xinafoate]
activity during period 15 [3]: 23.9
optomotor response to blue moving lines [4]: -3.67
startle response to 20-s acoustic pulses [9]: -5.23
optomotor response [6]: -5.49

CN(C)CC/C=C1/c2ccccc2COc2ccc(CC(=O)O)cc21 [Olopatadine hydrochloride]
activity during period 15 [3]: -6.62
optomotor response to blue moving lines [4]: -0.0571
optomotor response to green moving lines [5]: 5.77

CN[C@H]1CC[C@@H](c2ccc(Cl)c(Cl)c2)c2ccccc21 [Sertraline hydrochloride]
habituation to 1-s acoustic pulses [7]: -2.9
excitability to 1-s acoustic pulses [1]: 8.5
optomotor response to blue moving lines [4]: -9.96
optomotor response to green moving lines [5]: -6.64

CN1CC[C@@H](NC(=O)Nc2ccc(C#N)cc2)C[C@@H]1c1nc2ccccc2[nH]1
optomotor response to blue moving lines [4]: 3.76

O=C(O)c1cc(/N=N/c2ccc(S(=O)(=O)Nc3ccccn3)cc2)ccc1O [Sulfasalazine]
activity during period 15 [3]: 15.3
optomotor response to blue moving lines [4]: -4.22

COc1ccccc1Oc1c(NS(=O)(=O)c2ccc(C(C)(C)C)cc2)nc(-c2ncccn2)nc1OCCO [Bosentan]
optomotor response to blue moving lines [4]: -2.84
optomotor response to green moving lines [5]: -5.7

CCC(C)(C)C(=O)O[C@H]1C[C@@H](C)C=C2C=C[C@H](C)[C@H](CC[C@@H]3C[C@@H](O)CC(=O)O3)[C@H]21 [Simvastatin]
optomotor response to red moving lines [2]: -5.54
activity during period 15 [3]: -3.71
startle response to 20-s acoustic pulses [9]: 3.9
optomotor response [6]: -13.2

CC(C)N(CCCCOCC(=O)NS(C)(=O)=O)c1cnc(-c2ccccc2)c(-c2ccccc2)n1 [Selexipag]
optomotor response to blue moving lines [4]: -1.72

COc1cc(Nc2c(C#N)cnc3cc(OCCCN4CCN(C)CC4)c(OC)cc23)c(Cl)cc1Cl [Bosutinib]
habituation to 1-s acoustic pulses [7]: 0.4
optomotor response to red moving lines [2]: 3.82
startle response to 20-s acoustic pulses [9]: -0.606
optomotor response [6]: 1.89

CCOc1nc2cccc(C(=O)O)c2n1Cc1ccc(-c2ccccc2-c2noc(=O)[nH]2)cc1 [Azilsartan]
excitability to 1-s acoustic pulses [1]: -0.616
optomotor response to red moving lines [2]: -3.43
optomotor response to green moving lines [5]: -0.791
startle response to 20-s acoustic pulses [9]: 3.96

Cc1c(-c2ccc(O)cc2)n(Cc2ccc(OCCN3CCCCCC3)cc2)c2ccc(O)cc12 [Bazedoxifene acetate]
habituation to 1-s acoustic pulses [7]: 0.273
excitability to 1-s acoustic pulses [1]: 16
optomotor response to red moving lines [2]: 9.09
optomotor response to green moving lines [5]: -2.2

CN1CCN(CCCN2c3ccccc3Sc3ccc(Cl)cc32)CC1 [Prochlorperazine dimaleate]
optomotor response to blue moving lines [4]: 12.2
optomotor response to green moving lines [5]: 3.92
optomotor response [6]: 2.92

N#Cc1ccc(C(c2ccc(C#N)cc2)n2cncn2)cc1 [Letrozole]
excitability to 1-s acoustic pulses [1]: -0.518
optomotor response to red moving lines [2]: -12.7
optomotor response to green moving lines [5]: 6.3

CCOc1nc2cccc(C(=O)O)c2n1Cc1ccc(-c2ccccc2-c2nnn[nH]2)cc1 [Candesartan]
habituation to 1-s acoustic pulses [7]: 4.86
optomotor response to red moving lines [2]: 4.89
startle response to 20-s acoustic pulses [9]: 10.6
optomotor response [6]: 1.2
